Several values for one entry are separate records, joined by “and”; a condition that tells them apart may be missing. Equal entries are not always repeated. The whole screen tested about 5,500 compounds, of which about 2,000 (36%) were called active. About 18% were inconclusive and are not listed. Rule as the data show it: active = normalized growth mostly below about 0.91 (no sharp cut-off); inconclusive = no clear call, values can overlap the other calls; inactive = mostly above about 0.92. Some of the results follow.
Assay: chemical genetic growth profiling, strain panel (AID 1159580);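 also: tested at 20 µM; growth read once vehicle control cultures reached saturation at 30 °C; 1 = growth at the plate median or of vehicle wells; lower values mean less growth of the strain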
Details: S. cerevisiae deletion strains, growth OD

Measured: normalized growth

O=c1cc(-c2ccc(O)cc2)oc2cc(O[C@@H]3O[C@H](CO)[C@@H](O)[C@H](O)[C@H]3O)cc(O)c12
inactive: locus YAL021C, strain ccr4, active compounds read low 0.975 | locus YAL026C, strain drs2, active compounds read low 1.02 | locus YAL030W, strain snc1, active compounds read low 1.01 | locus YBL061C, strain skt5, active compounds read low 1.01 | locus YBR009C, strain hhf1, active compounds read low 0.995 | locus YBR021W, strain FUR4, active compounds read low 0.953 | locus YBR023C, strain chs3, active compounds read low 0.995 | locus YBR171W, strain sec66, active compounds read low 1.02 | locus YBR229C, strain ROT2, active compounds read low 0.983 | locus YBR231C, strain swc5, active compounds read low 1.04 | locus YBR279W, strain paf1, active compounds read low 1 | locus YCL011C, strain gbp2, active compounds read low 0.992 | locus YCL016C, strain dcc1, active compounds read low 0.983 | locus YCL029C, strain bik1, active compounds read low 0.973 | locus YCL069W, strain vba3, active compounds read low 1 | locus YCR088W, strain abp1, active compounds read low 1 | locus YDL005C, strain med2, active compounds read low 1.03 | locus YDL035C, strain GPR1, active compounds read low 0.999 | locus YDL040C, strain nat1, active compounds read low 0.998 | locus YDL074C, strain BRE1, active compounds read low 0.974 | locus YDL101C, strain DUN1, active compounds read low 0.986 | locus YDL185W, strain tfp1, active compounds read low 0.968 | locus YDL192W, strain arf1, active compounds read low 0.976 | locus YDR001C, strain nth1, active compounds read low 1.01 | locus YDR069C, strain doa4, active compounds read low 1.01 | locus YDR101C, strain arx1, active compounds read low 0.981 | locus YDR137W, strain rgp1, active compounds read low 1.01 | locus YDR150W, strain NUM1, active compounds read low 0.988 | locus YDR159W, strain sac3, active compounds read low 1.06 | locus YDR162C, strain NBP2, active compounds read low 1.02 | locus YDR195W, strain ref2 1.01 | locus YDR297W, strain sur2, active compounds read low 1.02 | locus YDR318W, strain mcm21, active compounds read low 0.986 | locus YDR334W, strain swr1, active compounds read low 1.01 | locus YDR335W, strain msn5, active compounds read low 1 | locus YDR388W, active compounds read low 0.973 | locus YDR392W, strain spt3, active compounds read low 0.935 | locus YDR502C, strain sam2, active compounds read low 0.982 | locus YEL003W, strain gim4, active compounds read low 1.02 | locus YEL037C, strain rad23, active compounds read low 1.01 | locus YEL061C, strain CIN8 (second series), active compounds read low 1 | locus YEL061C, strain CIN8, active compounds read low 0.99 | locus YER015W, strain faa2, active compounds read low 0.993 | locus YER016W, strain bim1, active compounds read low 1.01 | locus YER110C, active compounds read low 0.995 | locus YER111C, strain swi4, active compounds read low 1.01 | locus YER155C, strain BEM2 (second series), active compounds read low 1.05 | locus YER155C, strain BEM2, active compounds read low 0.98 | locus YER167W, strain BCK2, active compounds read low 0.967 | locus YFR010W, strain ubp6, active compounds read low 1.02 | locus YGL078C, strain dbp3, active compounds read low 0.984 | locus YGL086W, strain mad1, active compounds read low 0.978 | locus YGL167C, strain pmr1, active compounds read low 1 | locus YGL173C, strain kem1, active compounds read low 1.03 | locus YGL227W, strain vid30, active compounds read low 1.01 | locus YGL240W, strain doc1, active compounds read low 1.02 | locus YGL248W, strain PDE1, active compounds read low 1 | locus YGL253W, strain hxk2, active compounds read low 1.01 | locus YGR078C, strain PAC10, active compounds read low 0.999 | locus YGR135W, strain pre9, active compounds read low 0.973 | locus YGR252W, strain gcn5, active compounds read low 0.974 | locus YHR013C, strain ard1, active compounds read low 0.994 | locus YHR027C, strain rpn1, active compounds read low 1.01 | locus YHR030C, strain SLT2, active compounds read low 0.986 and 1.05 | locus YHR079C, strain IRE1 (second series), active compounds read low 0.971 | locus YHR079C, strain IRE1, active compounds read low 1.03 | locus YHR094C, strain hxt1, active compounds read low 0.972 | locus YHR129C, strain ARP1, active compounds read low 0.988 | locus YHR142W, strain chs7, active compounds read low 1 | locus YHR200W, strain rpn10, active compounds read low 0.957 | locus YIL066C, strain RNR3, active compounds read low 0.979 | locus YIL073C, strain SPO22, active compounds read low 0.969 | locus YIL125W, strain kgd1, active compounds read low 0.974 | locus YIR030C, strain dcg1, active compounds read low 0.987 | locus YJL092W, strain hpr5, active compounds read low 1 | locus YJL095W, strain BCK1 (second series), active compounds read low 1.02 | locus YJL095W, strain BCK1, active compounds read low 1.02 | locus YJL115W, strain asf1, active compounds read low 1.01 | locus YJL129C, strain trk1, active compounds read low 1 | locus YJL134W, strain LCB3, active compounds read low 0.983 | locus YJL154C, strain vps35, active compounds read low 1.01 | locus YJL164C, strain tpk1, active compounds read low 0.979 | locus YJL166W, strain qcr8, active compounds read low 1.01 | locus YJL168C, strain set2, active compounds read low 0.995 | locus YJL187C, strain SWE1 (second series), active compounds read low 0.998 | locus YJR043C, strain POL32, active compounds read low 0.995 | locus YJR066W, strain TOR1, active compounds read low 0.998
